Compound activity: PubChem BioAssay, National Center for Advancing Translational Sciences (NCATS)
Pol kappa inh = DNA polymerase kappa (human) inhibition; AID 588579; Q9UBT6; 0.53% of 400,000 active; Potency, µM (series often up to 107 µM), usual class: inhibitors; purified Pol kappa, fluorescent DNA synthesis assay, 10 min
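Fluorescent qHTS in 1536-well format: enzyme (10 nM) and compound sat 15 min at room temperature before 50 nM substrate (final) was added. Signal taken at 0 and 10 min; no-enzyme buffer wells were negative controls.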
POLB inh = DNA polymerase beta (human) inhibition; Pol beta primer extension/strand displacement, fluorescence kinetic; Potency, µM (highest dose often 114 µM), actives largely listed as inhibitors; AID 485314; 1.3% of 340,000 active
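Pol beta (10 nM) and compounds were preincubated 15 min at room temperature, then 50 nM substrate (final) started primer extension/strand displacement. Reads were taken at 0 and 10 min; concentration-response data were fitted to a four-parameter Hill equation.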
POLH inh = DNA polymerase eta (human) inhibition | Q9Y253 | recombinant Pol eta, fluorescent DNA replication assay | Potency, µM (highest dose often 114 µM), hits mostly inhibitors | 1.2% of 390,000 active
Target sequence (Q9Y253 whole entry, looked up): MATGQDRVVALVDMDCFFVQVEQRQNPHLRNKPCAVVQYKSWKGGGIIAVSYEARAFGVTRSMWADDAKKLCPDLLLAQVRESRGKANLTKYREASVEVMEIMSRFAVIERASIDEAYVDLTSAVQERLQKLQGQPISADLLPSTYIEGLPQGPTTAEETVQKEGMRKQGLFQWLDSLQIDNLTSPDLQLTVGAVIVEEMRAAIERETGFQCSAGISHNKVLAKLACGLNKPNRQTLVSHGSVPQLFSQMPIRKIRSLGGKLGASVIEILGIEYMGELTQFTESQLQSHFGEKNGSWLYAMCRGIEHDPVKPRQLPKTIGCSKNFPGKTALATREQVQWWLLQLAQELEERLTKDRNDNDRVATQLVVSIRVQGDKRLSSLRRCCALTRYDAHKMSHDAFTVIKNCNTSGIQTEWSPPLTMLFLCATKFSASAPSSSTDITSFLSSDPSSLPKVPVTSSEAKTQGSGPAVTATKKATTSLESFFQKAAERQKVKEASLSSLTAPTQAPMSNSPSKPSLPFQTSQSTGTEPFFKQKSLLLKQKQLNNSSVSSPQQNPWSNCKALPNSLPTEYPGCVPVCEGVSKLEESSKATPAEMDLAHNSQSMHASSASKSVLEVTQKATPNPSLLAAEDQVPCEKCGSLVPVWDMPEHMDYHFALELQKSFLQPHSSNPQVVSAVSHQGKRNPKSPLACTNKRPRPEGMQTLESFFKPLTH
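Fluorescent replication assay: 50 nM final substrate added after a 15 min room-temperature compound preincubation with 10 nM enzyme. Signal taken at 0 min and again at 10 min.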
ALOX12 inh = inhibitors of human 12S-lipoxygenase ALOX12. 1.1% of 580,000 active. purified 12hLO, xylenol orange hydroperoxide absorbance. Potency, µM (doses to about 108 µM), most hits filed as inhibitors
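Purified human 12hLO at 150 nM in 25 mM Hepes, 0.01% Triton X-100, pH 7.0, preincubated 15 min at room temperature with compound. Reaction started with 40 uM arachidonic acid, 30 min at room temperature. Hydroperoxide measured by Fe-xylenol orange, 573/405 nm absorbance ratio.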
POLI inh = DNA polymerase iota (human) inhibition; Q9UNA4; Pol iota fluorescent replication assay, 10 min; Potency, µM (doses to about 115 µM), usual class: inhibitors; 1% of 390,000 active; AID 588590
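Pol iota at 10 nM preincubated 15 min with compounds at room temperature; reaction started with fluorescent substrate, 50 nM final. Fluorescence read kinetically at 0 and 10 min; buffer-only wells as negative control.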
PI5P4Ka inh = inhibitors of human PI5P4K alpha; P48426; PI5P4Kalpha enzyme, ADP-Glo luminescence, 60 min; active compounds read low; max response, %; 1.2% of 330,000 active; active = max response of -50% or lower; inconclusive = between -30% and -50%; inactive = -30% or higher; also: value at the top dose of about 77 µM
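Enzyme plus substrate dispensed, test compounds pinned in, then ATP (5 microM final) added. After 60 min at RT, ADP-Glo reagent 1 for 45 min and reagent 2 for 30 min preceded luminescence imaging.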
Of the large screens only hits and unclear results are named; the others gave an inactive call. The list is not random: actives were taken first. Their share in the collection is about 2.9%. Unless noted, calls follow the shape of the dose curve; as a rule, active = well fitted inhibition curve with a large enough effect; inconclusive = small, poorly fitted or top-dose-only effect, or another doubt; inactive = no such curve, though single readings can be large or run the other way.

O=C(CCc1nc(CSc2n[nH]c(-c3ccccc3Cl)n2)no1)Nc1ccc2ccccc2c1	none (no result: Pol kappa inh, POLB inh, POLH inh, POLI inh, PI5P4Ka inh)
CCNC(=O)C1CCN(C(=O)Cn2c(=O)c3c(ncn3CCOC)n(Cc3ccccc3)c2=O)CC1	none (no result: Pol kappa inh, POLB inh, POLH inh, POLI inh, PI5P4Ka inh)
COc1cc(/C=C/C(=O)O)cc(S(=O)(=O)Nc2ccc3c(c2)OCO3)c1OC	PI5P4Ka inh -53
Cc1nc2c3cccnc3nn2c(C)c1CCC(=O)NCc1ccc(Cl)cc1	none (no result: Pol kappa inh, POLB inh, POLH inh, POLI inh, PI5P4Ka inh)
COc1cccc(C(=O)N2CCOCC2)c1	none
COc1cc(/C=C(\C#N)C(=O)Nc2cccc(C(=O)O)c2)ccc1OCc1ccc(C)cc1	POLB inh inconclusive
CCOc1ccc(Nc2oc(/C=C/c3ccccc3)nc2C#N)cc1	none (no result: Pol kappa inh, POLB inh, POLH inh, POLI inh, PI5P4Ka inh)
O=c1c(-c2ccco2)nc2ccccc2n1C(CCc1ccccc1)c1nc2ccccc2[nH]1 (centres undefined)	ALOX12 inh inconclusive, PI5P4Ka inh -73 (no result: Pol kappa inh, POLB inh, POLH inh, POLI inh)
COc1ccc(-c2coc3c(C)c4oc(=O)c(CC(=O)O)c(C)c4cc23)cc1	none
CCOC(=O)c1sc(NC(=O)C2=COCCO2)c(C#N)c1C	POLI inh inconclusive (no result: POLB inh)
CC(C)(C)c1ccc(/C=N/NC(=S)Nc2cccnc2)cc1	none (no result: Pol kappa inh, POLH inh, ALOX12 inh, POLI inh, PI5P4Ka inh)
COc1ccc(C)cc1NS(=O)(=O)c1c(C)nc2sc(C)cn2c1=O	none (no result: PI5P4Ka inh)
C#CCOCCOCCOCCNc1nc(N2CCN(C(=O)CCCCCCCCCCNC(=O)[C@@H](CCSC)n3cc(CCO)nn3)CC2)nc(N2CCN(C(=O)CCCCCCCCCCNC(=O)[C@H]([C@@H](C)CC)n3cc(CCCCCN)nn3)CC2)n1	POLH inh inconclusive, POLI inh inconclusive, PI5P4Ka inh -53.8 (no result: POLB inh, ALOX12 inh)
O=S(=O)(Nc1cc(S(=O)(=O)N2CCCC2)ccc1O)c1ccc(Cl)s1	ALOX12 inh inconclusive, POLI inh inconclusive (no result: POLB inh)
C[N+](C)(C)CCN1CCc2ccccc21	ALOX12 inh inconclusive (no result: Pol kappa inh, POLB inh, POLH inh, POLI inh)
Cc1nc(N=Nc2cc([N+](=O)[O-])ccc2Cl)c(COP(=O)(O)O)c(C=O)c1O	Pol kappa inh 27µM, ALOX12 inh 11µM (no result: POLB inh, POLH inh, POLI inh, PI5P4Ka inh)
CSc1nn(CCN(C)C)c2nc3sc4c(c3c(=O)n12)CCCC4	none (no result: Pol kappa inh, POLB inh, POLH inh, POLI inh, PI5P4Ka inh)
CNC1=C(N(C(C)=O)c2ccc(Br)cc2)C(=O)c2ccccc2C1=O	POLI inh inconclusive
CCOC(=O)C1=C(C)N(CCCC(=O)O)C(=O)NC1c1ccc(OC)cc1 (centres undefined)	PI5P4Ka inh -70.6
CCCCCNC(=O)Cc1csc2nc(C)c(-c3cc(C)n(-c4cccc(C)c4)n3)c(=O)n12	none (no result: Pol kappa inh, POLB inh, POLH inh, POLI inh, PI5P4Ka inh)
COc1ccccc1C(=O)NC1=C(C)Nc2ncnn2C1c1c[nH]c2ccccc12 (centres undefined)	none (no result: Pol kappa inh, POLB inh, POLH inh, POLI inh, PI5P4Ka inh)
CC(=O)Nc1c(-c2cc(=O)oc3cc(C)c(Cl)cc23)oc2ccccc12	none (no result: Pol kappa inh, POLB inh, POLH inh, POLI inh, PI5P4Ka inh)
COc1ccccc1C(=O)NC(=O)CSc1nnc(N)s1	POLH inh 79µM, ALOX12 inh inconclusive, POLI inh inconclusive, PI5P4Ka inh -60 (no result: POLB inh)
CCN1CCN(C(=O)c2ccc(-n3nc(C)c(-c4ccc(F)cc4)c3NC(C)=O)cc2)CC1	none (no result: Pol kappa inh, POLB inh, POLH inh, POLI inh, PI5P4Ka inh)
COCCCn1c(=N)c(C(=O)NCc2ccco2)cc2c(=O)n3ccccc3nc21	POLI inh 79.4µM (no result: PI5P4Ka inh)
Cc1ccccc1Cc1c(C)nc2c(C(=O)NCc3ccco3)cnn2c1C	POLB inh 44.7µM, POLH inh inconclusive, ALOX12 inh inconclusive, POLI inh inconclusive (no result: PI5P4Ka inh)
C/C(=N\NC(=O)c1ccc(O)cc1)c1ccc2c(c1)Nc1ccccc1S2	ALOX12 inh inconclusive, PI5P4Ka inh -77
Cc1ccc(C(=O)N2CCN(c3oc(C4CC4)nc3C#N)CC2)cn1	none (no result: Pol kappa inh, POLB inh, POLH inh, POLI inh, PI5P4Ka inh)
S=c1[nH]nc(-c2ccccc2)n1C1C=CCCC1 (centres undefined)	ALOX12 inh 45µM
O=c1c(-c2ccc(Br)cc2)coc2c(CN3CCCCC3)c(O)ccc12	none
FC(F)Sc1ccc(NC(=S)NCC2CCCCC2)cc1	ALOX12 inh 15.8µM (no result: PI5P4Ka inh)
Cc1cc(Nc2ccc(O)cc2)ccc1N	POLI inh 20µM (no result: POLB inh, POLH inh, ALOX12 inh, PI5P4Ka inh)
CC(C)c1cc2c(c(O)c1O)[C@@]13CCCC(C)(C)C1CC2OC3=O (some centres undefined)	ALOX12 inh inconclusive, PI5P4Ka inh -75
FC(F)(F)c1ccc(Cl)c(N/N=C/C(c2ccccc2)c2ccccc2)c1	none (no result: Pol kappa inh, POLB inh, POLH inh, POLI inh, PI5P4Ka inh)
COc1ccc(S(=O)(=O)NCCSCc2ccco2)cc1OC	POLB inh 40µM, POLH inh inconclusive, POLI inh 45µM (no result: PI5P4Ka inh)
Clc1ccc(-c2ccc(-c3nn4c(-c5ccco5)nnc4s3)o2)cc1	POLH inh 79µM, ALOX12 inh inconclusive, POLI inh inconclusive (no result: POLB inh, PI5P4Ka inh)
CC(=O)C1=C(C)N(Cc2ccc(Br)cc2)C(=S)NC1c1ccc(F)cc1 (centres undefined)	ALOX12 inh 35.5µM (no result: Pol kappa inh, POLB inh, POLH inh, POLI inh, PI5P4Ka inh)
CC[C@H](C)/C=C(C)/C=C/C(=O)Cc1cc(O)c(C)c(O)c1C=O	POLB inh inconclusive, POLH inh 50.1µM, ALOX12 inh inconclusive, POLI inh inconclusive, PI5P4Ka inh -57.2
